Screening results (PubChem BioAssay)
IL1B secr inh – inhibitors of inflammasome signaling (IL-1 beta secretion); THP-1 LPS/ATP IL-1B secretion, AlphaLISA, 16 h; hits give low values; activity change, % at 57.5 µM; 360,000 tested, 4.7% active; AID 743279; in the data active means activity change below about -50%; inconclusive means mostly about -30% to -49%; further: on the % scale 0 is the no-effect control and ±100 the full control effect
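Secreted IL-1B measured by AlphaLISA bead assay after 16 h compound exposure of THP-1 cells; compounds (final up to 57.5 uM) added 1 h before LPS (250 ng/mL) and ATP (1.25 mM) stimulation; lower signal means less secretion.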
DT40 TDP1 CPT – growth inhibition of DT40 Tdp1-/-;hTDP1 cells with camptothecin (screen for TDP1 inhibitors) | chicken DT40 Tdp1-/-;hTDP1 cells + 20 nM CPT, ATP luminescence, 48 h | Potency, µM (top dose mostly 46.2 µM), without a hit: at the highest dose activity change, negative = growth inhibition, actives largely listed as inhibitors | 420,000 tested, 12% active; further: potency means the concentration at half of the fitted maximal effect; on the % scale 0 is the no-effect control and ±100 the full control effect; nearly all actives have a fitted effect of over 55% in size
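Chicken DT40 Tdp1-/- cells stably complemented with human TDP1 were seeded at 400 cells/well in medium containing 20 nM camptothecin, exposed to pin-transferred compounds, and grown at 37 °C for at least 48 hr. Viability was read as ATP luminescence.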
TDP1 cell noCPT – qHTS for Inhibitors of human tyrosyl-DNA phosphodiesterase 1 (TDP1): qHTS in cells in absence of CPT; DT40 Tdp1-/- hTDP1 cells, no CPT, ATP luminescence, 48 h; Potency, µM (series often up to 46.2 µM), for inactives: at the top dose activity change, negative = growth inhibition, most hits filed as inhibitors; 420,000 tested, 15% active; AID 686978, 2013; further: potency means the concentration at half of the fitted maximal effect; on the % scale 0 is the no-effect control and ±100 the full control effect; nearly all actives have a fitted effect of over 55% in size
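Chicken DT40 Tdp1-/- cells complemented with human TDP1, screened without camptothecin (DMSO vehicle only), 400 cells/well. Compounds pin-transferred, cells incubated at 37 °C for at least 48 hr. Growth read as ATP-dependent luminescence (CellTiter-Glo, 30 min at RT).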
HepG2 viability – counter-screen for TGF-b inhibitors: cytotoxicity in HepG2 cells | HepG2 CAGA-GFP viability, ATP luminescence, 18 h | Potency, µM (titrated, usually from 46.1 µM), for inactives: at the highest dose activity change, negative = cytotoxicity, usual class: cytotoxic | 410,000 tested, 0.76% active | AID 588856; further: potency means the concentration at half of the fitted maximal effect
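HepG2 CAGA-GFP cells (1000/well, DMEM with 1% FBS) received compound, then TGF-beta at 500 pg/mL final, and were incubated 18 hours at 37 degrees C. Viability was read by CellTiter-Glo luminescence. Media-only wells were set as complete cell-killing and DMSO as no toxicity.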
TGFb inhibitor – blocks TGF-b signaling | AID 588855 | 410,000 tested, 1.2% active | HepG2 CAGA-GFP TGF-b/SMAD3 reporter, GFP fluorescence, 18 h; TGF-beta stimulated, 500 pg/mL final | Potency, µM (top dose mostly 46.1 µM), inactives show at the highest dose activity, negative = inhibition, most hits filed as inhibitors; further: potency means the concentration at half of the fitted maximal effect; on the % scale 0 is the no-effect control and ±100 the full control effect; nearly all actives have a fitted effect of over 65% in size
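GFP signal (ex488/em500-530) from TGF-beta-stimulated HEPG2 CAGA-GFP cells, 500 pg/mL final, 18 h at 37 degrees C in DMEM plus 1% FBS, normalized to unstimulated and DMSO-stimulated controls.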
ASM inhibitor – human S-ASM enzyme inhibition. placental ASM, HMU-PC fluorogenic substrate, 60 min. Potency, µM (top dose mostly 57.5 µM), for inactives: at the highest dose activity change, negative = inhibition, usual class: inhibitors. P17405. 340,000 tested, 0.006% active; further: potency means the concentration at half of the fitted maximal effect
Target sequence (P17405 47-631 limits assumed): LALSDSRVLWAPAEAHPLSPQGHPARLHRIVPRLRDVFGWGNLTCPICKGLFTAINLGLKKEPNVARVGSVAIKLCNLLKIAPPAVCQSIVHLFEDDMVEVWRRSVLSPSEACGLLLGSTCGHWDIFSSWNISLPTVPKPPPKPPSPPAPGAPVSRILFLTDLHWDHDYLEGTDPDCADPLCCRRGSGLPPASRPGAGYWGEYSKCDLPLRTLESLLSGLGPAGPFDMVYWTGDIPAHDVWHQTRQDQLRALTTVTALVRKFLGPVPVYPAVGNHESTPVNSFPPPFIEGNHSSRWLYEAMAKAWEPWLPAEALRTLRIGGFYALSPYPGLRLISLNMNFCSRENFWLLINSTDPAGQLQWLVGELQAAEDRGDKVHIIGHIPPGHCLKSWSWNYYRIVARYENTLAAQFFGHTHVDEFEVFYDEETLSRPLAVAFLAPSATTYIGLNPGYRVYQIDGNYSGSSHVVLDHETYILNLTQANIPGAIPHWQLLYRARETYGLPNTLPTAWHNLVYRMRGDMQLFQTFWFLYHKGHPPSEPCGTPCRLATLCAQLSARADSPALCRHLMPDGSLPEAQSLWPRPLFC
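HMU-PC0 cleavage (9 uM final) by human placental ASM, 60 min at 37 °C following 10 min compound exposure at RT; stopped at pH 10, fluorescence Ex 386/Em 447 nm.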
The depositor's hits bear a star; ? = inconclusive; · = no result shown; ! = a repeat was not active; [ ] = dose if it differs, or a comment. Hits are enriched below; roughly 19% of the tested compounds scored in any of these assays. Unless noted, the call rests on the fitted dose curve; in most records, active means well fitted curve in the direction sought with a large enough effect; inconclusive means small, poorly fitted or top-dose-only effect, or another doubt; inactive means no such curve, though single readings can be large; an effect the other way counts as inactive or inconclusive.

SMILES	IL1B secr inh	DT40 TDP1 CPT	TDP1 cell noCPT	HepG2 viability	TGFb inhibitor	ASM inhibitor
COc1ccc(NC(=O)COC(=O)c2cc3c(s2)CCC3)cc1	14	16µM*	?	-3%	2%	12%
COCC(=O)N/N=C\c1ccccc1OC/C=C/c1ccccc1	41	?	26µM*	-25%	-18%	-5%
COc1cc(C(C[N+](=O)[O-])c2c(N)n(C)c(=O)n(C)c2=O)ccc1O (configuration not stated)	-2	6.5µM*	6.5µM*	-41%	?	6%
Cc1ccc(C(CC(=O)N2CCOCC2)c2ccco2)cc1 (configuration not stated)	?	16µM*	?	-1%	-3%	6%
COc1cc(/C=C/C(=O)OCC(=O)NC2CCS(=O)(=O)C2)ccc1OC(F)F (configuration not stated)	-1	-10%	-9%	-19%	-6%	-2%
CC(C)CCCCCCCCCCCCC(=O)NCC(=O)NC1C(O)C(O)C(Nc2ncnc3nc[nH]c23)OC1C(O)CO (configuration not stated)	-100*	0.15µM*	0.18µM*	-34%	?	-20%
COc1ccc(CNc2ncnc3ccc(-c4ccccc4CN(C)C)cc23)c(OC)c1	·	21µM*	10µM*	·	·	·
O=C(CSc1nccc2ccccc12)N1CCN(Cc2ccc3c(c2)OCO3)CC1	-81*	?	?	5%	-5%	-1%
Cc1ccc2cc3c(N)c4c(C)ccc(C)c4nc3nc2c1	20	?	?	-5%	-6%	-4%
Cc1ccc(C(=O)Nc2c(-c3ccccc3)nc3ccccn23)cc1	·	-30%	-23%	-3%	?	·
CS(=O)(=O)N(CC(O)CON=C1c2ccccc2-c2ccccc21)c1ccc(F)cc1 (configuration not stated)	-6	-22%	?	-24%	18µM*	-8%
CCN(CC)S(=O)(=O)c1cccc(-c2nnc(SCc3nc4ccccc4s3)o2)c1	-26	?	21µM*	-35%	?	-2%
CC(=O)/C(N=Nc1cccc(C(F)(F)F)c1)=C(\C)O	16	-24%	-14%	3%	6%	-2%
COc1ccc(NC(=O)c2ccc3nc(C)c(N(C)C(=O)CCc4ccccc4)n3c2)cc1OC	-23	?	?	-1%	3%	·
CCN1/C(=C/C(C)=O)Sc2ccc(OC)cc21	1	7.1µM*!	13µM*	-14%	5%	3%
COc1cccc(-c2cc(NC=O)c3ncc(-c4cccc(C(=O)NCCN(C)C)c4)n3c2)c1	-13	?	?	-39%	?	·
CCOc1ccc(NC(=O)c2ccc3c(=O)n4nc(Nc5ccccc5C)sc4nc3c2)cc1	·	?	6.5µM*	-10%	1%	·
CCN1CCN(CCCNC(=O)C2CCN(c3nnc(-n4c(C)ccc4C)s3)CC2)CC1	-19	-26%	?	-7%	1%	3%
Cc1ccc(C)c(OC(=O)CSc2nnc(CNC(=O)c3ccccc3)o2)c1	·	-2%	-16%	-1%	-28%	·
O=C(Cc1ccc(S(=O)(=O)N2CCOCC2)s1)Nc1ccccc1N1CCOCC1	25	?	12µM*	4%	-9%	5%
COc1cc2c(cc1OC)CN(C(=O)c1cc(S(=O)(=O)N3CCOCC3)ccc1C)CC2	-13	-3%	?	-9%	-4%	-1%
CC(=O)N1CCN(c2ccc(NCc3ccc(F)cc3)cc2)CC1	14	-20%	3%	-14%	-20%	4%
CCCCc1c(-c2ccccc2OC)ncn1CCc1ccc(Cl)cc1	?	?	21µM*	·	·	·
Cc1ccccc1NC(=O)CSc1nc2ccc(NC(=O)c3ccco3)cc2s1	·	16µM*	21µM*	-16%	-14%	·
Cc1ccc(C(C)C)c(OCC(=O)Nc2cccc(-c3nc4ncccc4o3)c2)c1	·	21µM*	21µM*	6%	1%	·
SMILES	IL1B secr inh	DT40 TDP1 CPT	TDP1 cell noCPT	HepG2 viability	TGFb inhibitor	ASM inhibitor
C=C(C)C1CCC2(C(=O)O)CCC3(C)C(CCC4C5(C)C(C=O)C(O)C(C)(C)C5CCC43C)C12 (configuration not stated)	8	?	?	-27%	13µM*	-12%
CC1(C)Cc2c(c(-c3ccco3)nc3sc4c(NCC5CCCO5)ncnc4c23)CO1 (configuration not stated)	-6	18µM*	21µM*	-9%	0%	118%
CC[C@@H]1CCC[C@@H](O)[C@@H](C)C(=O)O[C@H](C)[C@@H](C)C/C=C(C)/C(OC)=C\C(=O)N(C)C([C@@H](C)CC)C(=O)N(C)[C@@H](C(C)C)C(=O)N(C)[C@@H](COC)C(=O)N2CCC[C@H]2C(=O)N(C)[C@@H](C(C)C)C(=O)N2CCC[C@H]2C(=O)O1 (some centres not stated)	18	0.15µM*	0.21µM*	-7%	?	·
CC(=O)Nc1ccc(-c2ccnc3c2CC(C)(C(=O)NCCc2ccccc2)O3)cc1 (configuration not stated)	-17	?	-16%	-9%	16%	·
CN(C)c1ccc(CNC(=O)C2(C)Cc3c(-c4ccccc4)ccnc3O2)cc1 (configuration not stated)	?	?	?	-2%	-4%	·
CCN1CCc2c(sc(NC(=O)c3ccc(S(=O)(=O)N4CCOCC4)cc3)c2C(=O)OC)C1	-5	8.2µM*	?	-39%	-4%	26%
CCC(=O)N1CCc2cc(S(=O)(=O)CCC(=O)N3CCN(c4cc(C)ccc4C)CC3)ccc21	·	?	?	-7%	-7%	·
COCC(=O)N(C)[C@H]1C[C@H]2c3[nH]c4ccccc4c3CCN2C(=O)[C@H]1[C@H](C)O	19	-20%	?	-1%	1%	·
CCNC(=O)CC1C(=O)N(c2ccc(F)cc2)C(=O)N1Cc1ccc(OC)cc1 (configuration not stated)	-5	-1%	-8%	-1%	3%	1%
CC(=O)/C(=N/Nc1ccccc1)Sc1nnc(CCc2ccccc2)n1-c1ccccc1	-76*	12µM*	18µM*	-2%	-29%	-9%
NC1=NC(=Nc2ccccc2)c2ccccc21	?	?	?	-16%	-1%	-2%
CC1(C)OC(=O)C2=C(C[C@@H](C3CCCC3)O[C@H]2c2ccc(Cl)cc2)O1	17	?	?	·	·	·
